An excerpt weighted towards active compounds, which were near 3.2% of everything screened.
PGC1a acetyl inh: inhibitors of PGC1a acetylation signal, primary screen, cell-based, U2OS, AlphaScreen, inhibitor mode. AlphaScreen anti-acetyl-lysine; with virally co-expressed GCN5 acetyltransferase. inhibition, % at 15.6 µM. 350,000 compounds, 0.17% hits. AID 651687, 2012;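 active = every replicate shows inhibition of at least 40%; inconclusive = mean inhibition at least 40% but some replicate below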;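 also: 0% = neutral control wells and 100% = positive control wells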
Ecoli rRNA inh: reduced GFP signal of wild-type E. coli, primary screen, bacterial rRNA inhibitor project, GFP/RFP fluorescence, OD600, single point; E. coli WT GFP vs humanized-ribosome RFP mutants, 24 h; active compounds read low; DMSO median 0, no signal -100; GFP signal change (wild-type ribosome), % (test concentration not listed); 350,000 compounds, 1.6% hits; AID 720706, 2013;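 active = significant combined selectivity score with lowered wild-type GFP, culture density cut under 30%, mutant RFP and density less affected; inactive = any of these conditions unmet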
ERAP1 HTS inh: human ERAP1 aminopeptidase inhibitors, primary screen, biochemical, single point, plate reader; Endoplasmic reticulum aminopeptidase 1 (Homo sapiens), Q9NZ08; recombinant ERAP1, Leu-AMC fluorescence, 60 min; inhibition, % at 10.7 µM; 340,000 compounds, 0.15% hits; AID 652197, 2013;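 active = mean replicate inhibition of at least 30%, or all replicates individually reaching that 30% level; inactive = mean below 30% and not every replicate reaching it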;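 also: 0% = neutral control wells and 100% = L-leucinethiol positive control wells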
Target sequence (Q9NZ08 whole entry, looked up): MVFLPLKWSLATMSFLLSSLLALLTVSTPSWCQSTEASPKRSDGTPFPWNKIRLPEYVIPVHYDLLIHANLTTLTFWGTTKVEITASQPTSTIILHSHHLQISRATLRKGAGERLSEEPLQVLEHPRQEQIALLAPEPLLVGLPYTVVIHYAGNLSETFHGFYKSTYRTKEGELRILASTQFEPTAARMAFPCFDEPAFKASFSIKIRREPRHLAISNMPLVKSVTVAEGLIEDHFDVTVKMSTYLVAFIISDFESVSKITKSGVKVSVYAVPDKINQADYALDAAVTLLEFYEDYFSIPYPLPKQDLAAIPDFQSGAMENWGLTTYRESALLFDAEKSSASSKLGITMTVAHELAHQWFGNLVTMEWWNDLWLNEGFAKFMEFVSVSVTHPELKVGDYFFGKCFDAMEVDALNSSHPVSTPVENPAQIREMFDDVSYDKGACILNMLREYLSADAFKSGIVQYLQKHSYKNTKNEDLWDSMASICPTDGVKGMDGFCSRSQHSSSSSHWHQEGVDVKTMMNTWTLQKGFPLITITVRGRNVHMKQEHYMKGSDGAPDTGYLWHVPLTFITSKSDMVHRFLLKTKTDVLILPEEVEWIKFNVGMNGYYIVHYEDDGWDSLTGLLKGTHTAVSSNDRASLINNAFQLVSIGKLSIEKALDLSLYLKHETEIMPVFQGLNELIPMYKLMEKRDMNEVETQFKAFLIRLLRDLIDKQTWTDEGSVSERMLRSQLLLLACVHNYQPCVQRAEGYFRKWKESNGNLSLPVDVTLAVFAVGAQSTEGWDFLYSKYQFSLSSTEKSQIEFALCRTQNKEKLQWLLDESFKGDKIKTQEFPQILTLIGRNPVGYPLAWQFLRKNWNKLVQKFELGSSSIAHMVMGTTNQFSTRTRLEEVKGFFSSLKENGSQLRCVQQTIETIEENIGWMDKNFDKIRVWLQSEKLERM
DENV2 CPE: inhibitors of DENV2 cytopathic effect, primary screen, cell-based, plate reader, single concentration. AID 651640, 2012. CPE inhibition, % at 9.99 µM. DENV2-infected cells, cytopathic effect rescue. 350,000 compounds, 1.7% hits; in the data active = CPE inhibition above about 20%, passing the limit was not always enough; inconclusive = no clear call, values can overlap the other calls; tested in BHK-21 cells;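 also: 0% = median of neutral control wells and 100% = median of positive control wells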
GSIS activator: GLuc luminescence reporter in INS-1E cells, primary screen for activators of glucose-dependent secretion of insulin | 370,000 compounds, 0.61% hits | INS-1E GLuc reporter insulin secretion, 2-3 h | activation, % at 16.6 µM | AID 743287, 2014;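 active = lowest replicate activation of at least 40%, so every replicate reaches that level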;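 also: 0% = median of neutral control wells and 100% = median of IBMX positive control wells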
CaV13 FRET inh: Disruptors of the CACNA1D IQ motif to Ca2+-dependent inactivation inhibitor domain association, primary screening, Förster resonance energy transfer in intact living …; AID 743397; inhibition, % at 12.3 µM; HEK cells, CFP/YFP FRET ICDI-IQ, plate reader, 10 min; percent FRET-ratio fall versus neutral wells; 340,000 compounds, 0.098% hits;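 active = mean replicate inhibition of at least 30% and at least 1% of replicates passing that level; inconclusive = only one of the two criteria is met; inactive = neither criterion is met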;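 also: 0% = median of the neutral control wells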
AID977621: growth inhibition of wild-type GFP E. coli, dose response, H69 mutant RFP, cherry-pick; shares compounds with Ecoli rRNA inh; E. coli wild-type GFP strain growth, fluorescence, 24 h; activity change, negative = inhibition at 50 µM; 1,900 tested, under 10 active; AID 977621, 2014;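 active = Wild-type ribosome reporter drop at least double the humanized mutant ribosome reporter drop, growth loss under a set limit; inconclusive = no clear call, values can overlap the other calls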;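 also: wild-type GFP and H69 mutant RFP strains grown together 50/50 in each well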
AID977628: E. coli growth inhibition, wild-type GFP versus h24 humanized RFP strain, dose response, h24 mutant RFP vs wild-type GFP, cherry-pick | 1,900 tested, under 10 active | AID 977628, 2014 | activity change, negative = inhibition at 50 µM | shares compounds with Ecoli rRNA inh | E. coli WT GFP strain growth, fluorescence, 24 h;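 active = compound lowering the normal-ribosome reporter at least twice as much as the humanized-ribosome reporter, growth loss under a set limit; inconclusive = no clear call, values can overlap the other calls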;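 also: wild-type GFP and h24 humanized RFP strains co-cultured 1 to 1 per well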
* hit, by the source's call; [ ] = dose if it differs, or a comment.

How did C[C@@H]1CN([C@@H](C)CO)C(=O)c2cc(NC(=O)C3CCCCC3)ccc2O[C@@H](C)CCCCO[C@@H]1CN(C)C(=O)Nc1ccc(C(F)(F)F)cc1 do in these assays?
PGC1a acetyl inh: 3.0; Ecoli rRNA inh: -0.4; ERAP1 HTS inh: 1.6; DENV2 CPE: 0.4; GSIS activator: 11.2

How did CCCC(=O)Nc1ccc2c(c1)C(=O)N(C)[C@@H]1CC[C@@H](CC(=O)NCCCN(C)C)O[C@H]1CO2 do in these assays?
PGC1a acetyl inh: 1.5; Ecoli rRNA inh: 2.9; ERAP1 HTS inh: 2.3; DENV2 CPE: 16.3; GSIS activator: 11.6

Results for COc1ccc(N(C)S(=O)(=O)c2cccc(C(=O)NC3CCCCC3C)c2)cc1 (stereo unspecified) ?
PGC1a acetyl inh: -14.4; Ecoli rRNA inh: -27.0*; ERAP1 HTS inh: 4.9; DENV2 CPE: -0.4; GSIS activator: -14.9; CaV13 FRET inh: -6.2; AID977621: -6.93

What do the screens show for `NC(=O)c1ccsc1NC(=O)COC(=O)CCOc1ccccc1`?
PGC1a acetyl inh: 5.8; Ecoli rRNA inh: -22.6*; DENV2 CPE: -5.1; CaV13 FRET inh: -17.8; AID977621: -16.5

How did Cc1noc(C)c1NC(=O)Nc1cccc2c1O[C@H](CN(C)Cc1ccc(Cl)c(Cl)c1)[C@H](C)CN([C@@H](C)CO)C2=O do in these assays?
PGC1a acetyl inh: 4.2; Ecoli rRNA inh: 0.6; ERAP1 HTS inh: 0.5; DENV2 CPE: 14.0; GSIS activator: -32.8

What do the screens show for `N#Cc1cccc(-c2ccc3c(c2)[C@@H]2[C@@H](CCN2S(=O)(=O)c2cccc(F)c2)[C@H](CO)N3)c1`?
PGC1a acetyl inh: -6.2; Ecoli rRNA inh: -19.1*; ERAP1 HTS inh: 0.4; DENV2 CPE: 5.8; GSIS activator: -14.0; AID977621: inconclusive

How did O=C(Nc1cccc(Cl)c1)c1csc(COCCO)n1 do in these assays?
Ecoli rRNA inh: 3.1; ERAP1 HTS inh: -4.5; DENV2 CPE: -2.7; CaV13 FRET inh: -9.7

How did COc1cc(C2CC(=O)c3c(O)cc(O)cc3O2)ccc1O (stereo unspecified) do in these assays?
PGC1a acetyl inh: 11.7; ERAP1 HTS inh: -0.2; DENV2 CPE: -8.1; GSIS activator: 17.4

Results for COc1ccc(/C=C/C(=O)NC(=S)N2CCCCC2)cc1OC ?
PGC1a acetyl inh: 23.6; Ecoli rRNA inh: -3.7; ERAP1 HTS inh: -3.5; DENV2 CPE: 3.5; GSIS activator: 13.3; CaV13 FRET inh: -2.9

Results for CCn1cc(Cl)c(C(=O)Nc2cccc(C(F)(F)F)c2)n1 ?
PGC1a acetyl inh: -5.7; Ecoli rRNA inh: -23.2*; ERAP1 HTS inh: 0.1; DENV2 CPE: 3.7; GSIS activator: 9.2; CaV13 FRET inh: -6.7; AID977621: -15.6

Results for CCCNC(=O)N1CC2(CCN(C)CC2)c2c([nH]c3cc(OC)ccc23)[C@@H]1CO ?
PGC1a acetyl inh: -3.3; Ecoli rRNA inh: 5.4; ERAP1 HTS inh: 2.0; DENV2 CPE: 0.7; GSIS activator: 6.9

What do the screens show for `O=C(OCC(=O)N1CCOCC1)c1cccc(S(=O)(=O)N2CCCc3ccccc32)c1`?
Ecoli rRNA inh: -17.8*; ERAP1 HTS inh: 2.3; DENV2 CPE: inconclusive; GSIS activator: -10.2; CaV13 FRET inh: -1.7; AID977621: -8.21; AID977628: inconclusive

Results for C[C@H](CO)N1C[C@H](C)[C@@H](CN(C)C(=O)Nc2ccccc2)Oc2ccc(NC(=O)Nc3cccc4ccccc34)cc2CC1=O ?
PGC1a acetyl inh: 2.0; Ecoli rRNA inh: 1.9; ERAP1 HTS inh: -0.6; DENV2 CPE: 19.9; GSIS activator: -4.1

What do the screens show for `CC1CCc2c(sc3ncn4c(SCC(=O)NCc5ccco5)nnc4c23)C1` (stereo unspecified)?
PGC1a acetyl inh: 23.1; Ecoli rRNA inh: -20.0*; ERAP1 HTS inh: -3.0; DENV2 CPE: 2.9; GSIS activator: -15.1; CaV13 FRET inh: -7.8; AID977621: -10.7; AID977628: -8.4

How did C[C@H](O)[C@@]1(O)CC[C@H]2[C@@H]3CC[C@@H]4C[C@H](O)CC[C@]4(C)[C@H]3CC[C@@]21C do in these assays?
PGC1a acetyl inh: -3.2; Ecoli rRNA inh: -5.8; ERAP1 HTS inh: 0.2; DENV2 CPE: -19.9; GSIS activator: 6.2

What do the screens show for `C[C@@H]1CN([C@H](C)CO)C(=O)c2cc(NC(=O)Cn3cnnn3)ccc2O[C@H]1CN(C)C(=O)Nc1ccc(C(F)(F)F)cc1`?
PGC1a acetyl inh: 0.0; Ecoli rRNA inh: 2.4; ERAP1 HTS inh: 0.1; DENV2 CPE: -0.5; GSIS activator: 13.0

What do the screens show for `O=C(NCC1CCCCC1)[C@@H]1[C@@H](CO)[C@@H]2Cn3c(ccc(-c4ccncc4)c3=O)[C@H]1N2`?
Ecoli rRNA inh: 0.6; ERAP1 HTS inh: -1.6; DENV2 CPE: 10.2; GSIS activator: 1.9

What do the screens show for `Cc1n[nH]c(=O)c2c(NC(=O)CSc3nnc(-c4ccco4)n3C)oc(C)c12`?
PGC1a acetyl inh: 8.9; Ecoli rRNA inh: 2.9; ERAP1 HTS inh: -1.4; DENV2 CPE: -3.4; GSIS activator: 11.8; CaV13 FRET inh: -4.9

What do the screens show for `O=C(N[C@H]1CC[C@@H](CCn2cc(C3(O)CCCC3)nn2)O[C@H]1CO)C1CCC1`?
PGC1a acetyl inh: -2.1; Ecoli rRNA inh: 1.1; ERAP1 HTS inh: 2.7; DENV2 CPE: -2.7; GSIS activator: -3.6

Results for CCCNC(=O)N(C)C[C@H]1Oc2cc(C3=CCCCC3)ccc2S(=O)(=O)N([C@@H](C)CO)C[C@H]1C ?
PGC1a acetyl inh: -10.8; Ecoli rRNA inh: -1.8; ERAP1 HTS inh: 1.8; DENV2 CPE: -3.8; GSIS activator: -9.6
